From PubChem BioAssay (NCI)
About 79,000 compounds went through this panel and 15% of them were active in at least one assay; those are over-represented in the sample as a whole. Unmarked numbers belong to inactive results. Calls of active or inactive are those of the source. No stated cut-off is given here; in the data, active means growth inhibition above about 70%; inactive means the rest.

How the values were obtained:
[1] = NCI Yeast Anticancer Drug Screen. Data for the rad50 strain (AID 155);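 further: 0% = growth of vehicle-only cultures of the same strain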; details: S. cerevisiae rad50 strain growth inhibition, hits give high values
Method in brief: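 Genetically altered yeast (DNA repair pathway); compound treatment; growth inhibition vs vehicle ctrl.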

[2] = NCI Yeast Anticancer Drug Screen. Data for the mec2-1 strain (AID 157); details: S. cerevisiae mec2-1 strain, hits give high values
Method in brief: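 Yeast mec2-1 mutant treated with compound. Readout: growth inhibition vs vehicle controls.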

[3] = NCI Yeast Anticancer Drug Screen. Data for the sgs1 mgt1 strain (AID 161);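 further: 0% = growth of cultures given vehicle only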; details: S. cerevisiae sgs1 mgt1 strain, hits give high values
Method in brief: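 Genetically altered yeast, compound exposure, growth inhibition relative to vehicle.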

[4] = NCI Yeast Anticancer Drug Screen. Data for the cln2 rad14 strain (AID 165);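 further: 0% = growth equal to vehicle treated cultures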; details: S. cerevisiae cln2 rad14 strain, hits give high values
Method in brief: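 cln2 rad14 yeast strain; compound exposure; growth inhibition read vs vehicle controls.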

[5] = NCI Yeast Anticancer Drug Screen. Data for the bub3 strain (AID 167); details: S. cerevisiae bub3 mutant strain, hits give high values
Method in brief: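 Yeast carrying a defined mutation is treated with each compound, and growth is compared with that of vehicle-exposed cells to give inhibition.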

[6] = NCI Yeast Anticancer Drug Screen. Data for the mlh1 rad18 strain (AID 175); details: S. cerevisiae mlh1 rad18 strain growth inhibition, hits give high values
Method in brief: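 Yeast w/ defined DNA-repair lesions; compound exposure; growth vs vehicle controls → % inhibition.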

[7] = at 5.0 µM (retest, dose inferred, filed as 0.5)
[8] = at 50.0 µM (retest, dose inferred, filed as 5.0)

SMILES | growth inhibition [1, 7] | growth inhibition [1, 8] | growth inhibition ([1]; at 50.0 µM) | growth inhibition [2, 7] | growth inhibition [2, 8] | growth inhibition ([2]; at 50.0 µM) | growth inhibition [3, 7] | growth inhibition [3, 8] | growth inhibition ([3]; at 50.0 µM) | growth inhibition [4, 7] | growth inhibition [4, 8] | growth inhibition ([4]; at 50.0 µM) | growth inhibition [5, 7] | growth inhibition [5, 8] | growth inhibition ([5]; at 50.0 µM) | growth inhibition [6, 7] | growth inhibition [6, 8] | growth inhibition ([6]; at 50.0 µM)
CN(C)C(=O)N(C)/N=C/c1ccc([N+](=O)[O-])o1 | 10% | 56% | 80.3% (active) | 1% | 21% | 53.5% | 8% | 68% | 90.8% (active) | 4% | 30% | 42.2% | 5% | 42% | 40% | 21% | 68% | 89.5% (active)
O=C1Oc2ccccc2C(=O)/C1=C/N1C(=O)/C(=C/c2ccc([N+](=O)[O-])cc2)SC1=S | 2% | 68% | 82.5% (active) | -4% | 82% (active) | 90% (active) | 22% | 93% (active) | 96.7% (active) | 3% | 83% (active) | 92.1% (active) | 7% | 49% | 85% (active) | 11% | 77% (active) | 86.3% (active)
COc1cc(C2CC(C)(OC)Oc3cc4c(cc32)OCO4)cc(OC)c1O (stereo not given) | 1% | 55% | 14.9% | 2% | 16% | -5.5% | -3% | 50% | 28.8% | 12% | 37% | 4.55% | 10% | 55% | -2.1% | 0% | 63% | 31.2%
Oc1ccc2c(c1)Cc1cc(Br)ccc1-2 | 3% | 99% (active) | 98.5% (active) | -6% | 99% (active) | 98.9% (active) | 7% | 80% (active) | 98.6% (active) | -5% | 99% (active) | 97.8% (active) | 24% | 99% (active) | 98.5% (active) | -11% | 99% (active) | 98.2% (active)
O=C1OCCCOC(=O)c2cc(ccc2O)OCC#CC#CCOc2ccc(O)c1c2 | 2% | -6% | 12.6% | -4% | 19% | 8.75% | -1% | -3% | 16.1% | 4% | -4% | 38.6% | 2% | -6% | 86.2% (active) | 0% | -4% | 29.7%
COc1ccc(C(=O)O)c(-c2c(C(=O)O)ccc(OC)c2OC(C)=O)c1 | 3% | 1% | 16.5% | -5% | 9% | 3.05% | -18% | 7% | -3.85% | 2% | -2% | 63.7% | 0% | -5% | 73% (active) | 14% | 13% | 54.6%
Cc1nc(C(N)=S)sc1C(=O)CC(=O)C(=O)Nc1nc2ccccc2[nH]1 | 10% | -9% | -7.35% | 11% | 24% | 23.1% | 13% | -110% | -24.9% | 7% | 3% | 2.85% | 11% | -7% | 1.75% | 12% | 25% | -42.5%
OC1C2CCC1C1C3C=CC(C3)C21 (stereo not given) | 1% | 91% (active) | 84.8% (active) | 5% | 93% (active) | 62.2% | 11% | 88% (active) | 42.4% | -3% | 38% | 70.2% (active) | 11% | 85% (active) | 52.1% | -1% | 94% (active) | 83% (active)
O=C(O)c1ccccc1SC(Sc1ccccc1C(=O)O)c1cccc(Cl)c1 | 8% | 92% (active) | 88% (active) | 7% | 97% (active) | 80% (active) | 22% | 99% (active) | 97% (active) | -1% | 87% (active) | 90% (active) | 9% | 97% (active) | 81.5% (active) | 15% | 97% (active) | 98% (active)
O=C(C[N+]12CN3CN(CN(C3)C1)C2)c1ccc(Cl)cc1Cl | -2% | -4% | 99.3% (active) | 9% | 5% | 99.5% (active) | -20% | -4% | 99.4% (active) | -1% | -6% | 99.2% (active) | 0% | -2% | 99.3% (active) | -12% | -26% | 99.4% (active)
CC(=O)n1c(=S)n(C(C)=O)c2ccccc21 | 2% | 83% (active) | 51.5% | -16% | 89% (active) | 54.4% | -24% | 76% (active) | 40.2% | 10% | 39% | 67.8% | -23% | 76% (active) | 71.1% (active) | -13% | 94% (active) | 30.1%
CSc1ccc(NC(=S)SC(C)C)cc1Cl | 15% | 98% (active) | 99% (active) | 1% | 99% (active) | 99.3% (active) | 19% | 99% (active) | 99.4% (active) | -32% | 97% (active) | 99% (active) | -6% | 99% (active) | 99.4% (active) | 19% | 99% (active) | 99% (active)
O=C(O)c1nnsc1-c1ccc(-c2snnc2C(=O)O)cc1 | 2% | 14% | 22% | -2% | 18% | 23.1% | -4% | 30% | -6.3% | 21% | 0% | 39.3% | 25% | 6% | 35.1% | 7% | 9% | 3.3%
O=C1C(=O)c2ccccc2C=C1Br | 50% | 99% (active) | 99% (active) | 91% (active) | 99% (active) | 99.2% (active) | 75% (active) | 99% (active) | 99.2% (active) | 67% | 99% (active) | 98.2% (active) | 93% (active) | 99% (active) | 98.7% (active) | 85% (active) | 99% (active) | 98.8% (active)
C=C1C[C@H](O)[C@H]2C(C[Se]c3ccccc3)C(=O)O[C@@H]2[C@H]2[C@H](C)C(O)C[C@@H]12 (stereo not given in full) | 2% | 35% | 43.6% | 2% | -7% | 20.6% | 9% | 61% | 17.2% | -2% | 8% | -32.1% | -5% | 21% | 21.8% | 0% | 32% | 86.5% (active)
O=c1oc(-c2ccccc2Br)ns1 | 0% | 99% (active) | 98.8% (active) | 3% | 100% (active) | 99.6% (active) | 9% | 99% (active) | 99.4% (active) | 4% | 99% (active) | 89.8% (active) | -8% | 99% (active) | 97.5% (active) | 6% | 99% (active) | 99.3% (active)
CCOC(=O)/C(Cl)=C(\C)Nc1nc2c(ccc3ccccc32)s1 | 22% | 20% | 8.8% | 1% | 66% | 26.6% | -8% | 31% | -0.75% | 15% | 71% (active) | 97.3% (active) | -4% | 94% (active) | 94.9% (active) | 0% | 21% | 0.6%
COc1ccc(/C=C2\NC(=O)NC2=O)cc1 | 0% | 7% | -1.65% | -4% | 5% | -6.8% | -1% | 3% | -0.65% | -4% | -3% | 24.1% | 27% | 22% | 6.25% | -1% | 5% | 18.6%
CCNc1cc(N)[n+](CC)c2n[nH]c(/N=C/c3cc(Cl)cc(Cl)c3O)c12 | 37% | 80% (active) | 88% (active) | 26% | 77% (active) | 87.5% (active) | 41% | 98% (active) | 89.8% (active) | 63% | 98% (active) | 79.9% (active) | 87% (active) | 97% (active) | 90.3% (active) | 37% | 78% (active) | 88.2% (active)
O=[N+]([O-])c1ccc2c(c1)/C(=C/c1ccccc1O)c1ccccc1-2 | 66% | 91% (active) | 92.7% (active) | 81% (active) | 93% (active) | 90.5% (active) | 69% | 92% (active) | 88.5% (active) | 52% | 87% (active) | 84.3% (active) | 42% | 91% (active) | 92% (active) | 89% (active) | 91% (active) | 90.2% (active)
